About 83,000 compounds went through this panel and 20% of them were active in at least one assay; those are over-represented in the sample as a whole.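 96-well plates, one dose, 48 hours. Percent growth reported; active if below 10.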 Active and inactive are the calls of the source.
test system: SR leukemia; test: NCI-60 one-dose screen, 48 h (100 = growth as untreated, 0 = no growth, -100 = all killed); conditions: 10 µM unless noted

**Q.** `N/N=C(\C(=N\N)c1ccccc1)c1ccccc1` was tested. Which growth did it give?
**A.** The growth was 77.2% (inactive).

**Q.** For `O=[N+]([O-])c1ccc(N/N=C/c2ccccc2O)nc1`, which growth is on record?
**A.** Its growth is 14.8% (inactive).

**Q.** `CN1C(=O)N(C)C2C1NN=c1s/c(=C\c3ccc(C(F)(F)F)cc3)c(=O)n12` (stereo unspecified) was tested. Which growth did it give?
**A.** The growth was 16.8% (inactive).

**Q.** How did the growth turn out when `CC(C)c1ccc(-c2cnc3nonc3n2)cc1` was run?
**A.** The growth was 6.91% (active).

**Q.** How did the growth turn out when `O=C(Cc1ccc([N+](=O)[O-])cc1)Oc1ccccc1` was run?
**A.** The growth was 96.7% (inactive).

**Q.** Which growth does the source give for `COc1cccc(NC(=O)OC(C)C)c1` here?
**A.** The growth was 92.4% (inactive).

**Q.** With `Cc1ccc(Nc2cc(Cl)c([N+](=O)[O-])cc2[N+](=O)[O-])cc1` as the compound, how does the growth read?
**A.** Its growth is 4.96% (active).

**Q.** Which growth does the source give for `CCOC(=O)c1cc(C(=O)OCC)c(C)nc1C` here?
**A.** Its growth is 87.9% (inactive).

**Q.** Which growth does the source give for `O=C(Nc1cccc(C2=NCCN2)c1)c1ccc(N=Nc2ccc(C(=O)Nc3cccc(C4=NCCN4)c3)cc2)cc1` here?
**A.** Its growth is 87.5% (inactive).

**Q.** How did the growth turn out when `Cc1c(C(=O)CCl)c(=O)n(-c2ccccc2)n1C` was run?
**A.** Its growth is 20.1% (inactive).

**Q.** With `CC(=O)N1N=C(C2C(=O)N(C)C(=O)N(C)C2=O)CC1c1ccccc1C(=O)O` (stereo unspecified) as the compound, how does the growth read?
**A.** Its growth is 93% (inactive).

**Q.** How did the growth turn out when `O=C(O/C(=C/c1ccccc1)C(F)(F)F)c1ccccc1` was run?
**A.** Its growth is 69.6% (inactive).

**Q.** `O=c1c2cc(Br)cc(Br)c2nc(-c2ccc(Cl)cc2)n1/N=C/c1cccc(F)c1` was tested. Which growth did it give?
**A.** The growth was 62.7% (inactive).

**Q.** For `COC(=O)CSc1ccc(Cl)cc1`, which growth is on record?
**A.** The growth was 78% (inactive).

**Q.** `c1ccc(CCn2cccc2)nc1` was tested. Which growth did it give?
**A.** The growth was 75.2% (inactive).

**Q.** Which growth does the source give for `Nc1cc(C(=O)O)cc(C(=O)O)c1` here?
**A.** Its growth is 75.3% (inactive).

**Q.** For `C=CCN(CC#N)CC=C`, which growth is on record?
**A.** The growth was 93.2% (inactive).

test system: RPMI-8226 leukemia; test: as above; conditions: 10 µM unless noted

**Q.** Which growth does the source give for `C=C(C)[C@@H]1CC[C@]2(C(=O)NS(=O)(=O)c3ccccc3)CC[C@]3(C)[C@H](CC[C@@H]4[C@@]5(C)CC[C@H](OC(=O)NS(=O)(=O)c6ccccc6)C(C)(C)[C@@H]5CC[C@]43C)[C@@H]12` here?
**A.** Its growth is -55.3% (active).

**Q.** For `COc1ccc(N=C2CSc3nnc(-c4cc(F)c(Cl)cc4Cl)n3N2)cc1`, which growth is on record?
**A.** Its growth is -23.5% (active).

**Q.** How did the growth turn out when `O=C1C=CN2C(=O)CC=CC2[C@@H]1O` (stereo partly specified) was run?
**A.** The growth was 96.4% (inactive).

**Q.** With `CCCNCCC(C)=O` as the compound, how does the growth read?
**A.** Its growth is 108% (inactive).

**Q.** How did the growth turn out when `CN(C)c1ccc(/C=C\c2cccc[n+]2C)cc1` was run?
**A.** Its growth is 3.96% (active).

**Q.** Which growth does the source give for `COC(=O)c1ccc2c(c1)nc(-c1ccc(Cl)cc1)n2-c1cc(C(C)(C)C)[nH]n1` here?
**A.** Its growth is 56.8% (inactive).

**Q.** `O=C1/C=C/[C@@H](O)[C@@H]2C[C@@H](O)C[C@H]2/C=C/CCC[C@H]([C@@H](O)CO)O1` was tested. Which growth did it give?
**A.** The growth was 112% (inactive).

**Q.** Which growth does the source give for `Cn1c(=O)c2c(nc(N/N=C/c3ccccc3Cl)n2C)n(C)c1=O` here?
**A.** Its growth is 111% (inactive).

**Q.** `O=C1Nc2ccc(Cl)cc2/C1=C\c1c(-c2ccc(F)cc2)nc2ccccn12` was tested. Which growth did it give?
**A.** Its growth is 70.4% (inactive).

**Q.** With `COC(=O)c1ccc2c(c1)nc(-c1cc3ccccc3[nH]c1=O)n2-c1cc(C(C)(C)C)[nH]n1` as the compound, how does the growth read?
**A.** The growth was 22% (inactive).

**Q.** Which growth does the source give for `CCOC(=O)Nc1ccc2nc(N3CCCCCC3)sc2c1` here?
**A.** The growth was 19.5% (inactive).

**Q.** With `COc1ccc(C(=O)N2N=C(c3ccc(F)cc3)CC2c2cn(-c3ccccc3)nc2-c2ccccc2)cc1` (stereo unspecified) as the compound, how does the growth read?
**A.** Its growth is 62% (inactive).

**Q.** Which growth does the source give for `N=c1nc(N2CCCCC2)cc(N)n1O` here?
**A.** Its growth is 109% (inactive).

**Q.** Which growth does the source give for `COc1ccc(C2NC(=O)c3cc4c(cc3N2)OCO4)cc1` (stereo unspecified) here?
**A.** The growth was 27.8% (inactive).

**Q.** With `O=C1OCC2=C1C(c1ccccc1)c1cc3c(cc1N2CCO)OCO3` (stereo unspecified) as the compound, how does the growth read?
**A.** Its growth is 46.4% (inactive).

**Q.** For `COc1ccc(/C=C/c2nc(NCCCN(C)C)c3ccccc3n2)cc1`, which growth is on record?
**A.** The growth was 0.379% (active).

**Q.** `Fc1ccc(-c2nc(-c3ccc(-c4nc5ccc(F)cc5[nH]4)cc3)no2)cc1` was tested. Which growth did it give?
**A.** Its growth is 88.1% (inactive).

**Q.** For `N=C(N)c1ccc(NCCNc2ccc(C(=N)N)cc2)cc1`, which growth is on record?
**A.** The growth was 82.8% (inactive).

**Q.** For `COc1ccc(CC2c3cc(OC)c(OC)cc3CC[N+]2(C)CCC(=O)OCCCCCOC(=O)CC[N+]2(C)CCc3cc(OC)c(OC)cc3C2Cc2ccc(OC)c(OC)c2)cc1OC` (stereo unspecified), which growth is on record?
**A.** The growth was 96.3% (inactive).

**Q.** With `O=C1Nc2ccccc2/C1=C\c1nc(C2CCN(S(=O)(=O)c3ccc(F)cc3)CC2)n2ccccc12` as the compound, how does the growth read?
**A.** The growth was 94.3% (inactive).

**Q.** Which growth does the source give for `COc1ccc(Nc2nc(N)nc3c(=O)[nH]ccc23)cc1` here?
**A.** The growth was 97.3% (inactive).

test system: OVCAR-8 ovarian; test: as above; conditions: 10 µM unless noted

**Q.** Which growth does the source give for `N/N=C(\C(=N\N)c1ccccc1)c1ccccc1` here?
**A.** Its growth is 104% (inactive).

**Q.** Which growth does the source give for `C=C(C)[C@@H]1CC[C@]2(C(=O)NS(=O)(=O)c3ccccc3)CC[C@]3(C)[C@H](CC[C@@H]4[C@@]5(C)CC[C@H](OC(=O)NS(=O)(=O)c6ccccc6)C(C)(C)[C@@H]5CC[C@]43C)[C@@H]12` here?
**A.** Its growth is 18.4% (inactive).

**Q.** `O=[N+]([O-])c1ccc(N/N=C/c2ccccc2O)nc1` was tested. Which growth did it give?
**A.** Its growth is 24.3% (inactive).

**Q.** For `CN1C(=O)N(C)C2C1NN=c1s/c(=C\c3ccc(C(F)(F)F)cc3)c(=O)n12` (stereo unspecified), which growth is on record?
**A.** The growth was 29.1% (inactive).

**Q.** For `CC(C)c1ccc(-c2cnc3nonc3n2)cc1`, which growth is on record?
**A.** Its growth is 36.6% (inactive).

**Q.** Which growth does the source give for `COc1ccc(N=C2CSc3nnc(-c4cc(F)c(Cl)cc4Cl)n3N2)cc1` here?
**A.** The growth was 6.26% (active).

**Q.** Which growth does the source give for `O=C1C=CN2C(=O)CC=CC2[C@@H]1O` (stereo partly specified) here?
**A.** Its growth is 114% (inactive).

**Q.** Which growth does the source give for `CCCNCCC(C)=O` here?
**A.** Its growth is 106% (inactive).

**Q.** `O=C(Cc1ccc([N+](=O)[O-])cc1)Oc1ccccc1` was tested. Which growth did it give?
**A.** Its growth is 107% (inactive).

**Q.** `CN(C)c1ccc(/C=C\c2cccc[n+]2C)cc1` was tested. Which growth did it give?
**A.** The growth was 28.6% (inactive).

**Q.** `COc1cccc(NC(=O)OC(C)C)c1` was tested. Which growth did it give?
**A.** Its growth is 106% (inactive).

**Q.** Which growth does the source give for `COC(=O)c1ccc2c(c1)nc(-c1ccc(Cl)cc1)n2-c1cc(C(C)(C)C)[nH]n1` here?
**A.** The growth was 83.1% (inactive).

**Q.** Which growth does the source give for `Cc1ccc(Nc2cc(Cl)c([N+](=O)[O-])cc2[N+](=O)[O-])cc1` here?
**A.** Its growth is 26.8% (inactive).

**Q.** For `CCOC(=O)c1cc(C(=O)OCC)c(C)nc1C`, which growth is on record?
**A.** Its growth is 104% (inactive).

**Q.** With `O=C(Nc1cccc(C2=NCCN2)c1)c1ccc(N=Nc2ccc(C(=O)Nc3cccc(C4=NCCN4)c3)cc2)cc1` as the compound, how does the growth read?
**A.** The growth was 37.5% (inactive).

**Q.** Which growth does the source give for `Cc1c(C(=O)CCl)c(=O)n(-c2ccccc2)n1C` here?
**A.** Its growth is 72.3% (inactive).

**Q.** `O=C1/C=C/[C@@H](O)[C@@H]2C[C@@H](O)C[C@H]2/C=C/CCC[C@H]([C@@H](O)CO)O1` was tested. Which growth did it give?
**A.** Its growth is 82% (inactive).

**Q.** For `CC(=O)N1N=C(C2C(=O)N(C)C(=O)N(C)C2=O)CC1c1ccccc1C(=O)O` (stereo unspecified), which growth is on record?
**A.** Its growth is 103% (inactive).

**Q.** With `Cn1c(=O)c2c(nc(N/N=C/c3ccccc3Cl)n2C)n(C)c1=O` as the compound, how does the growth read?
**A.** Its growth is 98.6% (inactive).

**Q.** For `O=C1Nc2ccc(Cl)cc2/C1=C\c1c(-c2ccc(F)cc2)nc2ccccn12`, which growth is on record?
**A.** Its growth is 22% (inactive).

**Q.** Which growth does the source give for `O=C(O/C(=C/c1ccccc1)C(F)(F)F)c1ccccc1` here?
**A.** Its growth is 101% (inactive).

**Q.** For `COC(=O)c1ccc2c(c1)nc(-c1cc3ccccc3[nH]c1=O)n2-c1cc(C(C)(C)C)[nH]n1`, which growth is on record?
**A.** The growth was 54% (inactive).

**Q.** Which growth does the source give for `O=c1c2cc(Br)cc(Br)c2nc(-c2ccc(Cl)cc2)n1/N=C/c1cccc(F)c1` here?
**A.** The growth was 29.4% (inactive).

**Q.** How did the growth turn out when `CCOC(=O)Nc1ccc2nc(N3CCCCCC3)sc2c1` was run?
**A.** Its growth is 32.7% (inactive).

**Q.** With `COC(=O)CSc1ccc(Cl)cc1` as the compound, how does the growth read?
**A.** The growth was 106% (inactive).

**Q.** `COc1ccc(C(=O)N2N=C(c3ccc(F)cc3)CC2c2cn(-c3ccccc3)nc2-c2ccccc2)cc1` (stereo unspecified) was tested. Which growth did it give?
**A.** The growth was 39.4% (inactive).

**Q.** How did the growth turn out when `N=c1nc(N2CCCCC2)cc(N)n1O` was run?
**A.** Its growth is 103% (inactive).

**Q.** For `COc1ccc(C2NC(=O)c3cc4c(cc3N2)OCO4)cc1` (stereo unspecified), which growth is on record?
**A.** The growth was 22.3% (inactive).

**Q.** With `O=C1OCC2=C1C(c1ccccc1)c1cc3c(cc1N2CCO)OCO3` (stereo unspecified) as the compound, how does the growth read?
**A.** The growth was 63.3% (inactive).

**Q.** How did the growth turn out when `COc1ccc(/C=C/c2nc(NCCCN(C)C)c3ccccc3n2)cc1` was run?
**A.** The growth was 79.8% (inactive).

**Q.** Which growth does the source give for `c1ccc(CCn2cccc2)nc1` here?
**A.** Its growth is 102% (inactive).

**Q.** `Nc1cc(C(=O)O)cc(C(=O)O)c1` was tested. Which growth did it give?
**A.** Its growth is 99.3% (inactive).

**Q.** For `Fc1ccc(-c2nc(-c3ccc(-c4nc5ccc(F)cc5[nH]4)cc3)no2)cc1`, which growth is on record?
**A.** Its growth is 86.5% (inactive).

**Q.** `N=C(N)c1ccc(NCCNc2ccc(C(=N)N)cc2)cc1` was tested. Which growth did it give?
**A.** The growth was 92.4% (inactive).

**Q.** Which growth does the source give for `COc1ccc(CC2c3cc(OC)c(OC)cc3CC[N+]2(C)CCC(=O)OCCCCCOC(=O)CC[N+]2(C)CCc3cc(OC)c(OC)cc3C2Cc2ccc(OC)c(OC)c2)cc1OC` (stereo unspecified) here?
**A.** Its growth is 96.5% (inactive).

**Q.** How did the growth turn out when `C=CCN(CC#N)CC=C` was run?
**A.** Its growth is 100% (inactive).

**Q.** With `O=C1Nc2ccccc2/C1=C\c1nc(C2CCN(S(=O)(=O)c3ccc(F)cc3)CC2)n2ccccc12` as the compound, how does the growth read?
**A.** The growth was 18% (inactive).

**Q.** Which growth does the source give for `COc1ccc(Nc2nc(N)nc3c(=O)[nH]ccc23)cc1` here?
**A.** Its growth is 107% (inactive).

Reference: PubChem BioAssay (NCI)
